Here are results for 40 molecules from the supplement of paper PMC8975748.

SMILES strings stand for the structures. Where a name gives a salt, the structure may show the parent alone.

In the test the test system is Saccharomyces cerevisiae BY4741 SeMeCo community. The test can be described thus: z-score of subpopulation abundance vs DMSO median, subpopulation auxotrophic for HLU; higher = larger share of this subpopulation than in DMSO controls. Particulars: 10 µM; 24 h; SM minimal medium; subpopulation (auxotrophy): HLU. Here is the method:
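Fluorescent four-plasmid SeMeCo (self-establishing metabolically cooperating S. cerevisiae BY4741 community; plasmids pH-mRuby2, pL-mWasabi, pU-eCFP, pM-TagRFP657) was grown 24 h in minimal SM medium with each Selleck FDA-approved drug at 10 µM in 384-well plates. Cells were fixed and imaged by high-content confocal microscopy. For each auxotrophic subpopulation (and the prototroph), a z-score gives the deviation from the DMSO vehicle-control population median.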
As for `CN(Cc1cnc2nc(N)nc(N)c2n1)c1ccc(C(=O)N[C@@H](CCC(=O)O)C(=O)O)cc1` [Methotrexate], the “z-score of subpopulation abundance” value was 4.61. Under `CO/N=C(\C(=O)N[C@@H]1C(=O)N2C(C(=O)O)=C(COC(N)=O)CS[C@H]12)c1ccco1` [Cefuroxime sodium] stands -1.34. Then `CCN1CCN(C(=O)N[C@@H](C(=O)N[C@@H]2C(=O)N3[C@@H]2SC(C)(C)[C@@H]3C(=O)O)c2ccccc2)C(=O)C1=O` [Piperacillin Sodium], with 0.68. Under `CO[C@@]1(NC(=O)Cc2cccs2)C(=O)N2C(C(=O)O)=C(COC(N)=O)CS[C@@H]21` [Cefoxitin sodium] stands -1.19; under `CN(C)C[C@@H]1CCn2cc(c3ccccc32)C2=C(C(=O)NC2=O)c2cn(c3ccccc23)CCO1`, 1.21.

With `CCCCc1oc2ccccc2c1C(=O)c1cc(I)c(OCCN(CC)CC)c(I)c1` [Amiodarone HCl], the “z-score of subpopulation abundance” value worked out at 4.05. Then `CCCCCCCCN=C(N)NC(N)=NCc1ccc(Cl)c(Cl)c1` [Olanexidine Hydrochloride semihydrate], with 5.73. Under `C#C[C@]1(O)CC[C@H]2[C@@H]3CCC4=CCCC[C@@H]4[C@H]3C(=C)C[C@@]21CC` [Desogestrel] stands 0.73; under `Oc1c(I)cc(I)c2cccnc12` [Diiodohydroxyquinoline], 4.17; under `CC1CCc2c(N3CCC(O)CC3)c(F)cc3c(=O)c(C(=O)O)cn1c23` (stereo not given) [Nadifloxacin], -0.45. Under `CCOc1cc(N)c(Cl)cc1C(=O)NCC1CN(Cc2ccc(F)cc2)CCO1` (stereo not given) [Mosapride Citrate] stands 0.02; under `CCOC(=O)C1=C(COCCN)NC(C)=C(C(=O)OC)C1c1ccccc1Cl` (stereo not given) [Amlodipine], -3.87; under `CO[C@@]1(NC(=O)CSC[C@@H](N)C(=O)O)C(=O)N2C(C(=O)O)=C(CSc3nnnn3C)CS[C@@H]21` [Cefminox Sodium], 0.47. For the molecule `COc1c(N2CCNC(C)C2)c(F)cc2c(=O)c(C(=O)O)cn(C3CC3)c12` (stereo not given) [Gatifloxacin], the “z-score of subpopulation abundance” value is -0.36. Take `N=C(N)NS(=O)(=O)c1ccc(N)cc1` [Sulfaguanidine]: the “z-score of subpopulation abundance” value is -0.69. Then `Cc1cccc(C#Cc2ccccc2)n1`, with -0.17; and `COc1ccc(C2CNC(=O)C2)cc1OC1CCCC1` (stereo not drawn) [S- (+)-Rolipram], with -1.07; and `CCCOc1ccc2[nH]c(NC(=O)OC)nc2c1` [Oxibendazole], with 0.8. As to `COc1cc(/C=C/C(=O)N2CCN(CC(=O)N3CCCC3)CC2)cc(OC)c1OC` [Cinepazide maleate], the “z-score of subpopulation abundance” value worked out at 0.11.

Consider `C=CC[N+]1([C@H]2C[C@H]3[C@@H]4CC[C@H]5C[C@H](O)[C@@H](N6CCOCC6)C[C@]5(C)[C@H]4CC[C@]3(C)[C@H]2OC(C)=O)CCCC1` [Rocuronium Bromide], for which the “z-score of subpopulation abundance” value was found to be 0. Then `Clc1ccc(CCC(Cn2ccnc2)Sc2c(Cl)cccc2Cl)cc1` (stereo not given) [Butoconazole], with 9.84.

Take `CCCN[C@H]1CCc2nc(N)sc2C1` [Pramipexole 2HCl Monohydrate]: the “z-score of subpopulation abundance” value was -0.47. Then `CNCC[C@H](Oc1cccc2ccccc12)c1cccs1` [Duloxetine], with -1.41; and `CC(C)Cc1ccc(C(C)C(=O)O)cc1` (stereo not given) [Ibuprofen], with -0.51. For `Nc1ccc(S(=O)(=O)Nc2ncccn2)cc1` [Sodium sulfadiazine], the “z-score of subpopulation abundance” value came to 0.17. Under `Nc1c(CC(=O)O)cccc1C(=O)c1ccccc1` [Amfenac Sodium Monohydrate] stands 0.63. Then `CC1=C(C(=O)O)N2C(=O)[C@@H](NC(=O)[C@H](N)c3ccc(O)cc3)[C@H]2SC1` [Cefadroxil hydrate], with -0.42; and `CC1(C)[C@H](C(=O)O)N2C(=O)C[C@H]2S1(=O)=O` [Sulbactam], with -0.86; and `CC[C@@]1(O)C(=O)OCc2c1cc1n(c2=O)Cc2cc3cc(O)ccc3nc2-1` [(S)-10-Hydroxycamptothecin], with 0.14.

For the molecule `CCCCC(F)(F)[C@@]1(O)CC[C@H]2[C@@H](CC(=O)[C@@H]2CCCCCCC(=O)O)O1` [Lubiprostone], the “z-score of subpopulation abundance” value was -0.93.

In the case of `CS(=O)(=O)c1ccc(C2=C(c3ccccc3)C(=O)OC2)cc1` [Rofecoxib], the “z-score of subpopulation abundance” value was 1.31. Under `CN1CCN(C2=Nc3ccccc3Oc3ccc(Cl)cc32)CC1` [Loxapine Succinate] stands 0.59. `CO/N=C(\C(=O)N[C@@H]1C(=O)N2C(C(=O)OCOC(=O)C(C)(C)C)=C(/C=C\c3scnc3C)CS[C@H]12)c1csc(N)n1` [Cefditoren Pivoxil]: the “z-score of subpopulation abundance” value was 0.74. Then `COc1c(N2C[C@@H]3CCCN[C@@H]3C2)c(F)cc2c(=O)c(C(=O)O)cn(C3CC3)c12` [Moxifloxacin HCl], with -0.07.

`CCCCCNC(=N)N/N=C/c1c[nH]c2ccc(OC)cc12` [Tegaserod Maleate]: the “z-score of subpopulation abundance” value worked out at 1.26.

Consider `CCN1CCN(c2cc3c(cc2F)c(=O)c(C(=O)O)cn3C2CC2)CC1` [Enrofloxacin], for which the “z-score of subpopulation abundance” value was -0.04. Turning to `C[C@@H]1[C@H](O)[C@@H](C)/C=C/C=C/C=C/C=C/C=C/C=C/C=C/[C@H](O[C@@H]2O[C@H](C)[C@@H](O)[C@H](N)[C@@H]2O)C[C@@H]2O[C@](O)(C[C@@H](O)C[C@@H](O)[C@H](O)CC[C@@H](O)C[C@@H](O)CC(=O)O[C@H]1C)C[C@H](O)[C@H]2C(=O)O` [Amphotericin B], the “z-score of subpopulation abundance” value amounted to 31.3. Then `O=C(c1ccc(F)cc1)C1CCN(CCn2c(=O)[nH]c3ccccc3c2=O)CC1` [Ketanserin], with 0.14. Then `Oc1c(I)cc(Cl)c2cccnc12` [Clioquinol], with 41. `CN(C)CCC[C@@]1(c2ccc(F)cc2)OCc2cc(C#N)ccc21` [Escitalopram Oxalate]: the “z-score of subpopulation abundance” value was -0.25.
